Inconclusive results are not listed. Calls of active or inactive are those of the source. Calls come from the whole dose curve; as a rule, active = well fitted inhibition curve with a large enough effect in the signal ratio in the repeat runs (not every such curve was filed as active); inconclusive = weak or mixed curves, or effect the other way; inactive = no such curve, though single readings can be large or run the other way; the % refers to the signal ratio.
biological target: Vitamin D3 receptor (Homo sapiens) (UniProt P11473); assay: qHTS assay to identify small molecule antagonists of the vitamin D receptor (VDR) signaling pathway (AID 743223); conditions: VDR-UAS-bla HEK293T, beta-lactamase FRET ratio, 16 h; series mostly up to 61 µM; activity change, negative = inhibition: at the top concentration
Sequence (P11473 whole entry, looked up): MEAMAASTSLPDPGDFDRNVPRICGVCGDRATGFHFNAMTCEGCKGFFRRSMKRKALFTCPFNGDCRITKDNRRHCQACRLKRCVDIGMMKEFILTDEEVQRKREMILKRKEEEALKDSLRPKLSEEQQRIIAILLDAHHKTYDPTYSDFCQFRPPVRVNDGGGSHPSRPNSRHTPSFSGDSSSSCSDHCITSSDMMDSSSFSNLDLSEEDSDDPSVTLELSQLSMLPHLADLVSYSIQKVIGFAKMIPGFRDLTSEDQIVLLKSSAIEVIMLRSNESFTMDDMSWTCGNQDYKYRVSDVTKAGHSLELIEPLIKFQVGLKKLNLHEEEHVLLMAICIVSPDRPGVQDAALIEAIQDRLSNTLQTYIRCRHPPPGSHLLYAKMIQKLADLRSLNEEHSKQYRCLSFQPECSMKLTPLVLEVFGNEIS
Procedure, shortened: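 Antagonist mode: compound added to VDR-bla cells alongside agonist 1alpha,25-dihydroxyvitamin D3 (3 nM final), incubation 16 h at 37C. Read-out is LiveBLAzer FRET fluorescence, 2 h at room temperature.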
% is set by controls: 0 for no effect and ±100 for the full control effect.

Row | Compound | activity change, negative = inhibition
1 | CCO[C@H]1O[C@@H]2OC3(C)CC[C@H]4[C@H](C)CC[C@@H]([C@H]1C)[C@@]24OO3 | -0.563% (inactive)
2 | CC(C)(CCl)C(=O)Cl | 17.9% (inactive)
3 | CC(O)(CS(=O)(=O)c1ccc(F)cc1)C(=O)Nc1ccc(C#N)c(C(F)(F)F)c1 (centres undefined) | -0.209% (inactive)
4 | CCC(Cl)CCl (centres undefined) | -5.76% [at 78.8 µM] (inactive)
5 | CCOC(=O)C(Cl)C(C)=O (centres undefined) | -16.8% [at 78.8 µM] (inactive)
6 | C/C=C/C=O | -0.0955% (inactive)
7 | C[C@H]1CNCCc2ccc(Cl)cc21 | -1.16% (inactive)
8 | CC1(C)[C@H](C=C(Cl)Cl)[C@@H]1C(=O)O[C@@H](C#N)c1cccc(Oc2ccccc2)c1 | 12.7% (inactive)
9 | CCOP(=O)(OCC)SCCSCC | 1.53% (inactive)
10 | O=[Se]=O | -21.8% (inactive)
11 | Cc1c(F)c(F)c(COC(=O)C2C(/C=C(\Cl)C(F)(F)F)C2(C)C)c(F)c1F (centres undefined) | -0.353% (inactive)
12 | O=C1CN=C(c2ccccc2)c2cc(Cl)ccc2N1CC1CC1 | 17.1% (inactive)
13 | ClCC(Br)CBr (centres undefined) | -0.732% (inactive)
14 | CO/N=C(/C(=O)OC)c1ccccc1COc1ccccc1C | -10.3% (inactive)

Reference: PubChem BioAssay (Tox21)
